Positions count from the first letter of the chain named.
Tests used:
Test in all cases: PBM; 200 nM protein, PBS
Conditions in all cases: dsDNA, one strand shown
HOXB4 [1] = biological target: HOXB4 (Homo sapiens, UniProt P17483 148-234)
VENTX [2] = biological target: T1, VENTX (Homo sapiens, UniProt O95231 78-163, R121Q)
T1 sequence: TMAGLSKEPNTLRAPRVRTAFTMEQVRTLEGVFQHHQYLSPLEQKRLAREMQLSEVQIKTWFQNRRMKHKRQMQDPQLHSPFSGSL

ALX4 = ALX4 (Homo sapiens, UniProt Q9H161 200-286)
PAX4 [3] = biological target: T2, PAX4 (Homo sapiens, UniProt O43316 9-242, R200K)
T2 sequence: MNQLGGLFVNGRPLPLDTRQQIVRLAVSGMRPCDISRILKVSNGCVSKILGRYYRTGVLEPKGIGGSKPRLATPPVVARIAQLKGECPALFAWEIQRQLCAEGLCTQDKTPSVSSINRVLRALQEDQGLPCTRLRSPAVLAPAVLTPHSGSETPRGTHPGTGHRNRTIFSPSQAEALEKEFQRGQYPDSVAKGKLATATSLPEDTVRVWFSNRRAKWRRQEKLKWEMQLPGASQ

PRRX1 [4] = biological target: PRRX1 (Homo sapiens, UniProt P54821 80-166, F113S)
VENTX [5] = biological target: T3, VENTX (Homo sapiens, UniProt O95231 78-163, Y115F)
T3 sequence: T1 sequence with Y38F, Q44R

HOXB6 = HOXB6 (Homo sapiens, UniProt P17509 132-218, K202E)
HOXA2 [6] = biological target: HOXA2 (Homo sapiens, UniProt O43364 129-215, R185T)
HOXA4 [7] = biological target: HOXA4 (Homo sapiens, UniProt Q00056 201-287, R217L)
HOXB4 [8] = biological target: HOXB4 (Homo sapiens, UniProt P17483 148-234, V174I)
PAX4 [9] = biological target: T4, PAX4 (Homo sapiens, UniProt O43316 9-242, R200Q)
T4 sequence: T2 sequence with K192Q

HOXA2 [10] = biological target: HOXA2 (Homo sapiens, UniProt O43364 129-215, R185K)
PAX4 [11] = biological target: T5, PAX4 (Homo sapiens, UniProt O43316 9-242, F177V)
T5 sequence: T2 sequence with F169V, K192R

MSX2 [12] = biological target: MSX2 (Homo sapiens, UniProt P35548 130-214)
PAX4 [13] = biological target: T6, PAX4 (Homo sapiens, UniProt O43316 9-242, F177Y)
T6 sequence: T2 sequence with F169Y, K192R

MSX2 [14] = biological target: MSX2 (Homo sapiens, UniProt P35548 130-214, F161Y)
VAX1 [15] = biological target: VAX1 (Homo sapiens, UniProt Q5SQQ9 86-172, T142I)
HOXA4 [16] = biological target: HOXA4 (Homo sapiens, UniProt Q00056 201-287, W262F)
PRRX1 [17] = biological target: PRRX1 (Homo sapiens, UniProt P54821 80-166)
VAX1 [18] = biological target: VAX1 (Homo sapiens, UniProt Q5SQQ9 86-172, K157R)
Chain of VAX1 (Homo sapiens, UniProt Q5SQQ9 86-172, K157R) (Q5SQQ9 86-172 K157R): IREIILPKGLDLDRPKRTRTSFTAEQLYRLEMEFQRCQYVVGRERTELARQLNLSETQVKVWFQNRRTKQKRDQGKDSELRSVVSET

Chain of HOXB4 (Homo sapiens, UniProt P17483 148-234) (P17483 148-234): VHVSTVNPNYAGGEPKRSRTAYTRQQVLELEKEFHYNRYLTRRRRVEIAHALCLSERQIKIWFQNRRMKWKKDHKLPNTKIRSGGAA
Chain of MSX2 (Homo sapiens, UniProt P35548 130-214) (P35548 130-214): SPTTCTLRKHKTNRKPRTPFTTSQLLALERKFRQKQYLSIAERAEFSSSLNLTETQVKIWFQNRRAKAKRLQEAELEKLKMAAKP
Chain of HOXB6 (P17509 132-218 K202E): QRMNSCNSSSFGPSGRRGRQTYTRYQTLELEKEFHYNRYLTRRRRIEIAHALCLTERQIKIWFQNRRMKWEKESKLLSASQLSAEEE
Chain of ALX4 (Q9H161 200-286): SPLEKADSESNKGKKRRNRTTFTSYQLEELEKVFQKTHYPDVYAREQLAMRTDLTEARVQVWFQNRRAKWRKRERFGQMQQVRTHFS
Chain of VAX1 (Homo sapiens, UniProt Q5SQQ9 86-172, T142I) (Q5SQQ9 86-172 T142I): as the sequence (Q5SQQ9 86-172 K157R) above, with T57I, R72K counted along it
Chain of PRRX1 (Homo sapiens, UniProt P54821 80-166, F113S) (P54821 80-166 F113S): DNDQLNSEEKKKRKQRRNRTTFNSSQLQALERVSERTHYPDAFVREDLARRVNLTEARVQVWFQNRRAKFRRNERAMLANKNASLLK
Chain of HOXA2 (Homo sapiens, UniProt O43364 129-215, R185K) (O43364 129-215 R185K): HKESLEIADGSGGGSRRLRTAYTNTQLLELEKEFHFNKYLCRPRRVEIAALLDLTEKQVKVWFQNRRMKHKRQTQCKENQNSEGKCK
Chain of HOXA4 (Homo sapiens, UniProt Q00056 201-287, W262F) (Q00056 201-287 W262F): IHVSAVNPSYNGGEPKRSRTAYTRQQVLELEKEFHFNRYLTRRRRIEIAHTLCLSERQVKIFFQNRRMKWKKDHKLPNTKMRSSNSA
Chain of PRRX1 (Homo sapiens, UniProt P54821 80-166) (P54821 80-166): as the sequence (P54821 80-166 F113S) above, with S34F counted along it
Chain of MSX2 (Homo sapiens, UniProt P35548 130-214, F161Y) (P35548 130-214 F161Y): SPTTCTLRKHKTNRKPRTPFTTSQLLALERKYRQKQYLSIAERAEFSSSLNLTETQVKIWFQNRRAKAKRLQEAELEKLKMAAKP
Chain of HOXA4 (Homo sapiens, UniProt Q00056 201-287, R217L) (Q00056 201-287 R217L): as the sequence (Q00056 201-287 W262F) above, with R17L, F62W counted along it
Chain of HOXA2 (Homo sapiens, UniProt O43364 129-215, R185T) (O43364 129-215 R185T): as the sequence (O43364 129-215 R185K) above, with K57T counted along it
Chain of HOXB4 (Homo sapiens, UniProt P17483 148-234, V174I) (P17483 148-234 V174I): as the sequence (P17483 148-234) above, with V27I counted along it

Sequence | binding signal (HOXB4 [1]) | binding signal (VENTX [2]) | binding signal (ALX4) | binding signal (PAX4 [3]) | binding signal (PRRX1 [4]) | binding signal (VENTX [5]) | binding signal (HOXB6) | binding signal (HOXA2 [6]) | binding signal (HOXA4 [7]) | binding signal (HOXB4 [8]) | binding signal (PAX4 [9]) | binding signal (HOXA2 [10]) | binding signal (PAX4 [11]) | binding signal (MSX2 [12]) | binding signal (PAX4 [13]) | binding signal (MSX2 [14]) | binding signal (VAX1 [15]) | binding signal (HOXA4 [16]) | binding signal (PRRX1 [17]) | binding signal (VAX1 [18])
ATTAATTA | 13.7 upbm affinity estimate (log intensity, higher = more binding, comparable within an allelic series) | 12.8 upbm affinity estimate (log intensity, higher = more binding, comparable within an allelic series) | 14.7 upbm affinity estimate (log intensity, higher = more binding, comparable within an allelic series) | 12.2 upbm affinity estimate (log intensity, higher = more binding, comparable within an allelic series) | 12.2 upbm affinity estimate (log intensity, higher = more binding, comparable within an allelic series) | 12.5 upbm affinity estimate (log intensity, higher = more binding, comparable within an allelic series) | 10.4 upbm affinity estimate (log intensity, higher = more binding, comparable within an allelic series) | 14 upbm affinity estimate (log intensity, higher = more binding, comparable within an allelic series) | 13.4 upbm affinity estimate (log intensity, higher = more binding, comparable within an allelic series) | 14.4 upbm affinity estimate (log intensity, higher = more binding, comparable within an allelic series) | 12.8 upbm affinity estimate (log intensity, higher = more binding, comparable within an allelic series) | 14 upbm affinity estimate (log intensity, higher = more binding, comparable within an allelic series) | 11.1 upbm affinity estimate (log intensity, higher = more binding, comparable within an allelic series) | 14.2 upbm affinity estimate (log intensity, higher = more binding, comparable within an allelic series) | 11.6 upbm affinity estimate (log intensity, higher = more binding, comparable within an allelic series) | 13.8 upbm affinity estimate (log intensity, higher = more binding, comparable within an allelic series) | 13.9 upbm affinity estimate (log intensity, higher = more binding, comparable within an allelic series) | 13.1 upbm affinity estimate (log intensity, higher = more binding, comparable within an allelic series) | 13.8 upbm affinity estimate (log intensity, higher = more binding, comparable within an allelic series) | 13.8 upbm affinity estimate (log intensity, higher = more binding, comparable within an allelic series)
CTTAATTA | 13.5 upbm affinity estimate (log intensity, higher = more binding, comparable within an allelic series) | 12.5 upbm affinity estimate (log intensity, higher = more binding, comparable within an allelic series) | 14.5 upbm affinity estimate (log intensity, higher = more binding, comparable within an allelic series) | 12.1 upbm affinity estimate (log intensity, higher = more binding, comparable within an allelic series) | 12 upbm affinity estimate (log intensity, higher = more binding, comparable within an allelic series) | 12.3 upbm affinity estimate (log intensity, higher = more binding, comparable within an allelic series) | 10.3 upbm affinity estimate (log intensity, higher = more binding, comparable within an allelic series) | 13.8 upbm affinity estimate (log intensity, higher = more binding, comparable within an allelic series) | 13.1 upbm affinity estimate (log intensity, higher = more binding, comparable within an allelic series) | 14.2 upbm affinity estimate (log intensity, higher = more binding, comparable within an allelic series) | 12.6 upbm affinity estimate (log intensity, higher = more binding, comparable within an allelic series) | 13.8 upbm affinity estimate (log intensity, higher = more binding, comparable within an allelic series) | 11 upbm affinity estimate (log intensity, higher = more binding, comparable within an allelic series) | 14 upbm affinity estimate (log intensity, higher = more binding, comparable within an allelic series) | 11.5 upbm affinity estimate (log intensity, higher = more binding, comparable within an allelic series) | 13.6 upbm affinity estimate (log intensity, higher = more binding, comparable within an allelic series) | 13.9 upbm affinity estimate (log intensity, higher = more binding, comparable within an allelic series) | 13 upbm affinity estimate (log intensity, higher = more binding, comparable within an allelic series) | 13.6 upbm affinity estimate (log intensity, higher = more binding, comparable within an allelic series) | 13.8 upbm affinity estimate (log intensity, higher = more binding, comparable within an allelic series)
TAATTAAA | 13.3 upbm affinity estimate (log intensity, higher = more binding, comparable within an allelic series) | 12.1 upbm affinity estimate (log intensity, higher = more binding, comparable within an allelic series) | 14.4 upbm affinity estimate (log intensity, higher = more binding, comparable within an allelic series) | 12 upbm affinity estimate (log intensity, higher = more binding, comparable within an allelic series) | 11.9 upbm affinity estimate (log intensity, higher = more binding, comparable within an allelic series) | 11.9 upbm affinity estimate (log intensity, higher = more binding, comparable within an allelic series) | 10.1 upbm affinity estimate (log intensity, higher = more binding, comparable within an allelic series) | 13.5 upbm affinity estimate (log intensity, higher = more binding, comparable within an allelic series) | 12.8 upbm affinity estimate (log intensity, higher = more binding, comparable within an allelic series) | 14.1 upbm affinity estimate (log intensity, higher = more binding, comparable within an allelic series) | 12.4 upbm affinity estimate (log intensity, higher = more binding, comparable within an allelic series) | 13.5 upbm affinity estimate (log intensity, higher = more binding, comparable within an allelic series) | 11 upbm affinity estimate (log intensity, higher = more binding, comparable within an allelic series) | 13.9 upbm affinity estimate (log intensity, higher = more binding, comparable within an allelic series) | 11.3 upbm affinity estimate (log intensity, higher = more binding, comparable within an allelic series) | 13.5 upbm affinity estimate (log intensity, higher = more binding, comparable within an allelic series) | 13.4 upbm affinity estimate (log intensity, higher = more binding, comparable within an allelic series) | 12.3 upbm affinity estimate (log intensity, higher = more binding, comparable within an allelic series) | 13.6 upbm affinity estimate (log intensity, higher = more binding, comparable within an allelic series) | 13.4 upbm affinity estimate (log intensity, higher = more binding, comparable within an allelic series)
ATAATTAA | 13.6 upbm affinity estimate (log intensity, higher = more binding, comparable within an allelic series) | 12.1 upbm affinity estimate (log intensity, higher = more binding, comparable within an allelic series) | 14.5 upbm affinity estimate (log intensity, higher = more binding, comparable within an allelic series) | 11.9 upbm affinity estimate (log intensity, higher = more binding, comparable within an allelic series) | 12 upbm affinity estimate (log intensity, higher = more binding, comparable within an allelic series) | 12 upbm affinity estimate (log intensity, higher = more binding, comparable within an allelic series) | 10.3 upbm affinity estimate (log intensity, higher = more binding, comparable within an allelic series) | 13.6 upbm affinity estimate (log intensity, higher = more binding, comparable within an allelic series) | 13 upbm affinity estimate (log intensity, higher = more binding, comparable within an allelic series) | 14.4 upbm affinity estimate (log intensity, higher = more binding, comparable within an allelic series) | 12.3 upbm affinity estimate (log intensity, higher = more binding, comparable within an allelic series) | 13.7 upbm affinity estimate (log intensity, higher = more binding, comparable within an allelic series) | 10.8 upbm affinity estimate (log intensity, higher = more binding, comparable within an allelic series) | 13.9 upbm affinity estimate (log intensity, higher = more binding, comparable within an allelic series) | 11.2 upbm affinity estimate (log intensity, higher = more binding, comparable within an allelic series) | 13.5 upbm affinity estimate (log intensity, higher = more binding, comparable within an allelic series) | 13.7 upbm affinity estimate (log intensity, higher = more binding, comparable within an allelic series) | 12.6 upbm affinity estimate (log intensity, higher = more binding, comparable within an allelic series) | 13.7 upbm affinity estimate (log intensity, higher = more binding, comparable within an allelic series) | 13.5 upbm affinity estimate (log intensity, higher = more binding, comparable within an allelic series)
